# Source: PubChem (several laboratories)
# Mcl-1 Bim block = inhibitors of Bim peptide binding to Mcl-1, primary screen, biochemical, bead-based flow cytometry, multiplex; inhibition, % at 10 µM; hit rate 0.1% among 190,000; Bim peptide-Mcl-1 binding; AID 1009, 2008; in the data active = inhibition above about 40%
# Target sequence (Q07820 whole entry, looked up): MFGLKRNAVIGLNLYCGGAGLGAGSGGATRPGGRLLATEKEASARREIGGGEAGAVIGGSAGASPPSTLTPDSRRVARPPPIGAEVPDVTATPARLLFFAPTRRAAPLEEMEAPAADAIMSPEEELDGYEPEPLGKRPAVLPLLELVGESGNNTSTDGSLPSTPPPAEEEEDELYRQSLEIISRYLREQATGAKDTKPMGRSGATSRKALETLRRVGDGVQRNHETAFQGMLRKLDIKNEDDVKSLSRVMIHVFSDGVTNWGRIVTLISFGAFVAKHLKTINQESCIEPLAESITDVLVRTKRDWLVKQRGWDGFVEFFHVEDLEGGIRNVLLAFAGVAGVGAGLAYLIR
# Mcl1-Noxa inh = Mcl-1/Noxa binding inhibitors, primary screen, biochemical, TR-FRET, 1536-well. hit rate 1.5% among 220,000. TR-FRET Mcl-1/Noxa peptide binding, 2 h. inhibition, % at 21.7 µM. AID 1022, 2008;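 active = compounds that cut the protein-peptide binding signal by more than 50% relative to plate controls in a single-dose test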;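 note: His-tagged Mcl-1 with rhodamine Noxa BH3 peptide and terbium anti-His antibody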
# MCL1-BIM inh = inhibitors of MCL1 binding to BIM-BH3, primary screen, biochemical, fluorescence polarization; Induced myeloid leukemia cell differentiation protein Mcl-1 (Homo sapiens), Q07820; GST-MCL1 / FITC-Bim-BH3 fluorescence polarization; inhibition, % at 10.9 µM; hit rate 0.68% among 320,000; AID 2057, 2009;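 active = inhibition above the mean inhibition of all tested compounds plus 3 SD, set per campaign, cut at about 40% in these data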;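 note: higher means more loss of mP so more displacement of Bim peptide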
# Mcl1-Bid inh = Mcl-1/Bid binding inhibitors, primary screen, biochemical, TR-FRET, 1536-well; Induced myeloid leukemia cell differentiation protein Mcl-1 (Homo sapiens), Q07820; TR-FRET Mcl-1/Bid-Dy647 peptide binding; inhibition, % at 21.7 µM; hit rate 0.97% among 220,000;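 active = compounds that cut the binding signal by more than half at the single screening dose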;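 note: His-tagged Mcl-1 with europium anti-His antibody binding Bid BH3 peptide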
# TNF necrop inh = inhibitors of TNF-alpha triggered necroptosis, primary screen, cell-based, Jurkat FADD-/-, single concentration; Jurkat FADD-/- TNF necroptosis rescue, ATP luminescence, 24 h; 0 = TNF only, 100 = no-TNF cells; activation (protection from cell death), % at 10 µM; hit rate 0.068% among 220,000; AID 463075, 2010;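 active = activation, meaning protection from cell death, of at least 50% relative to plate controls; inactive = activation below 50%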;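 note: necroptosis triggered by 40 ng/mL TNF-alpha added together with compound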
# L929 necroptosis = inhibitors of zVAD-triggered necroptosis, primary screen, L929 cells | hit rate 0.38% among 220,000 | viability rescue, % at 10 µM | L929 zVAD necroptosis rescue, ATP luminescence, 24 h; with zVAD 60 µM;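 active = activation, scaled between plate controls, above about 75%, limit read from the data; inactive = activation under that limit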
# Numbers stand for hits; i = inactive; nt = not tested or not shown. Most compounds without a hit are left out; they make up all but 2.4% or so of the library.
SMILES,Mcl-1 Bim block,Mcl1-Noxa inh,MCL1-BIM inh,Mcl1-Bid inh,TNF necrop inh,L929 necroptosis
CNC(=O)c1ccc(CN(C)CC(=O)Nc2ccccc2C(=O)NC2CC2)cc1,nt,nt,i,nt,nt,nt
Cc1occc1C(=O)N/N=C/c1ccc(N(C)C)cc1,nt,i,i,74,i,i
Cc1cc(C)cc(N(CC(=O)NC2CCC(C)CC2)S(=O)(=O)c2c(C)noc2C)c1 (stereo not drawn),i,i,i,89,i,i
O=C(OCC(=O)N1CCN(S(=O)(=O)c2ccc(Cl)cc2)CC1)C1CC1,nt,nt,i,nt,nt,nt
COc1ccc(Cl)cc1NC(=O)N1CCC(C)CC1,i,i,i,i,i,i
O=C(/C=C/c1ccco1)Nc1cccc(C(=O)Nc2ccccc2C(=O)O)c1,nt,57,i,i,i,i
CCCCN(C(=O)CSc1nnc(-c2ccc(OC)cc2)n1CC)c1c(N)n(Cc2ccccc2)c(=O)[nH]c1=O,i,60,i,i,i,i
CCOc1ccc(N2CC(C(=O)Nc3cccc(C(=O)NC4CC4)c3)CC2=O)cc1 (stereo not drawn),nt,nt,i,nt,nt,nt
Cn1c(=O)c(C(=O)CSc2nnc(Nc3ccccc3)s2)c(N)n(Cc2ccccc2)c1=O,i,70.3,i,i,i,i
O=S(=O)(c1ccc(-c2ccon2)s1)N1CCN(c2ccncc2)CC1,nt,71.6,i,i,i,i
O=C(Nc1ccc(F)c(Cl)c1)c1ccc2c(=O)n3c(nc2c1)CCCCC3,61,i,i,i,i,i
O=C(CN1C(=O)/C(=C\c2cccc(F)c2)Oc2ccccc21)N1CCN(c2ccccn2)CC1,i,i,i,54,i,i
CCC1c2ccc(C)n2CCN1C(=O)Nc1cc(Cl)ccc1OC (stereo not drawn),i,i,53,i,i,i
O=C1CCCN1CCCNCC(=O)N1c2ccccc2Sc2ccccc21,i,i,i,51,i,i
COc1ccc(/C=N/NC(=O)c2nc(-c3ccccc3)cc(-c3ccccc3)n2)cc1O,i,68.2,i,i,i,i
COc1ccccc1C1CCN(Cc2cccc3ccccc23)CC1,nt,nt,i,nt,nt,nt
CC(C)CNC(=O)COC(=O)CCC(=O)c1ccc(Cl)cc1,i,i,i,i,i,i
O=C(NCc1ccco1)c1ccc2c(=O)n(Cc3ccco3)c(SCC(=O)N3CCCC3)nc2c1,i,54,i,i,i,i
Cc1nc(NC(=O)c2cccc(-c3cc4ccccc4oc3=O)c2)ccc1Br,i,i,i,57.8,i,i
CCOc1cc(Br)cc(/C=C2\SC(=Nc3ccccc3)NC2=O)c1O,nt,nt,i,nt,nt,nt
O=C(Nc1ccccc1N1CCOCC1)c1cccs1,82,i,i,i,i,i
COC(=O)c1cccc(NC(=O)c2ccc3c(c2)C(=O)N(Cc2cccnc2)C3=O)c1,nt,nt,i,nt,nt,nt
O=C(NCc1ccc(F)cc1)c1c2c(nc3ccccc13)CCC2,i,77,i,i,i,i
O=C(CS(=O)(=O)c1ccccc1)Nc1nnc(Cc2ccccc2)s1,nt,nt,i,nt,nt,nt
O=C(O)CN1C(=O)CC(c2ccccc2)CC1=O,nt,nt,i,nt,nt,nt
SMILES,Mcl-1 Bim block,Mcl1-Noxa inh,MCL1-BIM inh,Mcl1-Bid inh,TNF necrop inh,L929 necroptosis
Cc1ccc(C(=O)NC(C#N)=C(Cl)Cl)cc1,i,i,nt,i,74,i
O=C(O)c1ccc(-c2ccc(/C=C3\NC(=O)N(Cc4ccc(Cl)cc4)C3=O)o2)cc1Cl,i,56.4,nt,i,i,i
CCCNC(=O)c1ccccc1SCc1c(C)noc1C,nt,nt,i,nt,nt,nt
COC(=O)c1c(NC(=O)CC2Nc3cc(C)c(C)cc3NC2=O)sc(C)c1C (stereo not drawn),i,64,i,62,i,i
CCC(=O)NNC(=O)c1cc(COc2cc(Cl)cc(Cl)c2)on1,nt,i,i,i,i,i
CCN(CC(=O)Nc1c(F)cccc1F)C(=O)C1CC1,nt,nt,i,nt,nt,nt
COc1ccc(C(=O)NCc2nnc(SCC(=O)NCCc3ccccc3)o2)cc1,nt,nt,i,nt,nt,nt
CCC1=NN2C(=N)/C(=C\c3ccc(SCc4ccco4)o3)C(=O)N=C2S1,i,64,i,i,i,i
O=C(Cn1c(=O)oc2ccc(Cl)cc21)Nc1ccon1,nt,nt,i,nt,nt,nt
CCOc1cc(/C=C2\C(=O)NN(c3ccccc3)C2=O)cc([N+](=O)[O-])c1O,i,51,i,i,i,i
CCOc1ccc(/C=c2\sc3nc(-c4ccco4)nn3c2=O)cc1OCC,i,i,i,i,i,i
COc1cc(/C=N/NC(=O)c2ccc(CN3C(=O)c4cccc5cccc3c45)cc2)cc(OC)c1O,nt,75.5,i,i,i,i
CCCCN(C)S(=O)(=O)c1ccc(C(=O)N=c2sc3cc(NC(C)=O)ccc3n2C)cc1,i,i,i,70,i,i
O=C(NC1CC1)C1CCN(C2CCN(C(=O)c3c(F)cccc3Cl)CC2)CC1,nt,nt,i,nt,nt,nt
Cc1ccc(-c2csc(Nc3ccc(S(N)(=O)=O)cc3)n2)o1,i,64,i,i,i,i
COc1ccc(C=C(c2nc3ccccc3s2)c2nc3ccccc3s2)cc1O,i,i,i,i,i,i
CCCCn1c(=NC(=O)c2ccco2)c(C(=O)OCC)cc2c(=O)n3ccccc3nc21,i,i,i,i,i,i
CCN(C(=O)C(=O)c1c[nH]c2ccccc12)c1ccccc1,nt,nt,i,nt,nt,nt
NC1=NC(=O)/C(=C\c2ccc(-c3ccc(Cl)cc3)o2)S1,nt,nt,i,nt,nt,nt
CCC(=O)N1CCc2cc(Br)cc(S(=O)(=O)N(C)c3ccc(OC)cc3OC)c21,i,i,i,i,i,i
CC(C)OC(=O)c1ccccc1C(=O)c1ccc(N)c([N+](=O)[O-])c1,i,61,i,i,i,i
Cc1noc(C)c1COc1cccc(C(=O)Nc2ccccc2)c1,nt,nt,i,nt,nt,nt
CC(C)C[C@@]12C(=O)N(c3cccc(Br)c3)C(=O)N1[C@H](c1ccc(F)cc1)[C@@H]1C(=O)N(C3CCCCC3)C(=O)[C@@H]12,nt,nt,i,nt,nt,nt
O=C(N/N=C\c1ccc(Cl)cc1Cl)c1sccc1-n1cccc1,i,i,i,i,i,89
COc1ccccc1NC(=O)C(=O)N/N=C(\C)CC(=O)Nc1ccc(OCc2ccccc2)cc1,i,i,i,i,i,i
CCN1C(=O)/C(=C/c2cccs2)SC1=Nc1ccc(OC)cc1,i,i,i,97,i,i
COc1ccc(Nc2nc(N)c([N+](=O)[O-])c(NCc3ccccc3)n2)cc1,nt,51.2,i,i,i,i
COCCNc1nc(-c2cc(C)n(CCc3ccc(OC)cc3)c2C)cs1,i,57,i,i,i,i
